# Experimental data reported in PubChem BioAssay AID1159580 (chemical genetic matrix, 2015).
# Out of some 5,500 compounds screened, about 2,000 (36%) were called active. Not shown: some 18% with an inconclusive outcome. The list shows a part of the results. A number with no mark means an inactive call. Cut-off read from the data, not from the text of the source: active = normalized growth mostly below about 0.91 (no sharp cut-off); inconclusive = no clear call, values can overlap the other calls; inactive = mostly above about 0.92.
# Assay: chemical genetic growth profiling, strain panel (AID 1159580);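 note: tested at 20 µM; growth read once vehicle control cultures reached saturation at 30 °C; 1 = growth at the plate median or of vehicle wells; lower values mean less growth of the strain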
# Details: S. cerevisiae deletion strains, growth OD
# [1] = locus YDL101C, strain DUN1, active compounds read low
# [2] = locus YHR030C, strain SLT2, active compounds read low
structure (smiles),measurement,setting,value
O=C(Nc1cccnc1)c1cc2c(s1)-c1ccccc1CC2,normalized growth,"locus YAR019C, strain CDC15, active compounds read low",0.925
same,normalized growth,"locus YBL105C, strain PKC1, active compounds read low",0.93
same,normalized growth,"locus YBR135W, strain CKS1, active compounds read low",0.919
same,normalized growth,"locus YBR136W, strain MEC1, active compounds read low",0.926
same,normalized growth,"locus YBR160W, strain CDC28, active compounds read low",0.93
same,normalized growth,"locus YDL017W, strain CDC7, active compounds read low",0.937
same,normalized growth,"locus YDL028C, strain MPS1, active compounds read low",0.921
same,normalized growth,[1],0.932
same,normalized growth,"locus YDL108W, strain KIN28, active compounds read low",0.924
same,normalized growth,"locus YDL132W, strain cdc53, active compounds read low",0.903
same,normalized growth,"locus YDL214C, strain PRR2, active compounds read low",0.745
same,normalized growth,"locus YDR052C, strain DBF4, active compounds read low",0.919
same,normalized growth,"locus YDR054C, strain cdc34, active compounds read low",0.9
same,normalized growth,"locus YDR226W, strain ADK1, active compounds read low",0.911
same,normalized growth,"locus YDR477W, strain SNF1, active compounds read low",0.666 (active)
same,normalized growth,"locus YER123W, strain YCK3, active compounds read low",0.592 (active)
same,normalized growth,"locus YER133W, strain GLC7, active compounds read low",0.548 (active)
same,normalized growth,"locus YFL009W, strain cdc4, active compounds read low",0.915
same,normalized growth,"locus YFL029C, strain CAK1, active compounds read low",0.912
same,normalized growth,"locus YFR003C, strain YPI1, active compounds read low",0.928
same,normalized growth,"locus YFR019W, strain FAB1, active compounds read low",0.91
same,normalized growth,"locus YFR028C, strain CDC14, active compounds read low",0.918
same,normalized growth,"locus YGR040W, strain KSS1, active compounds read low",0.614 (active)
same,normalized growth,"locus YGR052W, strain FMP48, active compounds read low",0.602 (active)
same,normalized growth,"locus YGR092W, strain DBF2, active compounds read low",0.524
same,normalized growth,[2],0.477 (active)
same,normalized growth,"locus YHR079C, strain IRE1, active compounds read low",0.495 (active)
same,normalized growth,"locus YHR082C, strain KSP1, active compounds read low",0.583 (active)
same,normalized growth,"locus YHR205W, strain SCH9, active compounds read low",0.755
same,normalized growth,"locus YIL147C, strain SLN1, active compounds read low",0.919
same,normalized growth,"locus YJL095W, strain BCK1, active compounds read low",0.482 (active)
same,normalized growth,"locus YJL128C, strain PBS2, active compounds read low",0.946
same,normalized growth,"locus YJL157C, strain FAR1, active compounds read low",0.73
same,normalized growth,"locus YJR016C, strain ILV3, active compounds read low",0.92
same,normalized growth,"locus YJR066W, strain TOR1 (second series), active compounds read low",0.694
same,normalized growth,"locus YJR066W, strain TOR1, active compounds read low",0.532
same,normalized growth,"locus YKL048C, strain ELM1, active compounds read low",0.823
same,normalized growth,"locus YKL067W, strain YNK1, active compounds read low",0.736
same,normalized growth,"locus YKL101W, strain HSL1, active compounds read low",0.811
same,normalized growth,"locus YKL193C, strain SDS22, active compounds read low",0.918
same,normalized growth,"locus YKL203C, strain TOR2, active compounds read low",0.59 (active)
same,normalized growth,"locus YLR113W, strain HOG1, active compounds read low",0.394 (active)
same,normalized growth,"locus YLR133W, strain CKI1, active compounds read low",0.808
same,normalized growth,"locus YLR403W, strain SFP1, active compounds read low",0.663
same,normalized growth,"locus YML070W, strain DAK1, active compounds read low",0.679 (active)
same,normalized growth,"locus YMR001C, strain CDC5, active compounds read low",0.918
same,normalized growth,"locus YMR205C, strain PFK2 (second series), active compounds read low",0.767
same,normalized growth,"locus YMR277W, strain FCP1, active compounds read low",0.918
same,normalized growth,"locus YNL006W, strain LST8, active compounds read low",0.93
same,normalized growth,"locus YNL020C, strain ARK1, active compounds read low",0.802
same,normalized growth,"locus YNL161W, strain CBK1, active compounds read low",0.924
same,normalized growth,"locus YNL183C, strain NPR1, active compounds read low",0.455 (active)
same,normalized growth,"locus YNL207W, strain RIO2, active compounds read low",0.903
same,normalized growth,"locus YNL222W, strain SSU72, active compounds read low",0.917
same,normalized growth,"locus YNL307C, strain MCK1 (second series), active compounds read low",0.757
same,normalized growth,"locus YOL078W, strain AVO1, active compounds read low",0.918
same,normalized growth,"locus YOL136C, strain PFK27, active compounds read low",0.725
same,normalized growth,"locus YOR061W, strain CKA2, active compounds read low",0.806
same,normalized growth,"locus YOR119C, strain RIO1, active compounds read low",0.636 (active)
same,normalized growth,"locus YOR231W, strain MKK1, active compounds read low",0.515 (active)
same,normalized growth,"locus YOR329C, strain SCD5, active compounds read low",0.924
same,normalized growth,"locus YPL031C, strain PHO85, active compounds read low",0.574 (active)
same,normalized growth,"locus YPL153C, strain RAD53, active compounds read low",0.529 (active)
same,normalized growth,"locus YPL204W, strain HRR25, active compounds read low",0.522 (active)
same,normalized growth,"locus YPL209C, strain IPL1, active compounds read low",0.932
same,normalized growth,"locus YPL256C, strain CLN2, active compounds read low",0.476 (active)
same,normalized growth,"locus YPR025C, strain CCL1, active compounds read low",0.922
same,normalized growth,"locus YPR106W, strain ISR1, active compounds read low",0.926
same,normalized growth,"locus YPR111W, strain DBF20, active compounds read low",0.915
same,normalized growth,"strain NNK1, active compounds read low",0.912
same,normalized growth,"strain TSCII, active compounds read low",0.915
O=C(Nc1cccnc1)c1cccc(Cl)c1Cl,normalized growth,"locus YAL013W, strain DEP1, active compounds read low",0.977
same,normalized growth,"locus YBR229C, strain ROT2, active compounds read low",0.993
same,normalized growth,[1],0.98
same,normalized growth,"locus YDL134C, strain PPH21, active compounds read low",0.988
same,normalized growth,"locus YDR150W, strain NUM1, active compounds read low",0.957
same,normalized growth,"locus YEL061C, strain CIN8, active compounds read low",0.971
same,normalized growth,"locus YGR078C, strain PAC10, active compounds read low",0.983
same,normalized growth,[2],0.935
same,normalized growth,"locus YHR087W, strain rtc3, active compounds read low",0.99
same,normalized growth,"locus YJL187C, strain SWE1, active compounds read low",1.01
same,normalized growth,"locus YJR043C, strain POL32, active compounds read low",0.993
same,normalized growth,"locus YJR075W, strain HOC1, active compounds read low",0.991
same,normalized growth,"locus YKL190W, strain CNB1, active compounds read low",0.989
same,normalized growth,"locus YLR039C, strain RIC1, active compounds read low",1.02
same,normalized growth,"locus YLR058C, strain SHM2 (second series), active compounds read low",1
same,normalized growth,"locus YLR085C, strain ARP6, active compounds read low",0.955
same,normalized growth,"locus YLR262C, strain YPT6, active compounds read low",1.01
same,normalized growth,"locus YML094W, strain GIM5, active compounds read low",0.946
same,normalized growth,"locus YMR219W, strain ESC1, active compounds read low",0.992
same,normalized growth,"locus YMR263W, strain SAP30, active compounds read low",1.01
same,normalized growth,"locus YMR307W, strain GAS1, active compounds read low",1.01
same,normalized growth,"locus YNL128W, strain TEP1, active compounds read low",0.976
same,normalized growth,"locus YNL153C, strain GIM3, active compounds read low",0.994
same,normalized growth,"locus YNL298W, strain CLA4 (second series), active compounds read low",0.946
same,normalized growth,"locus YNL322C, strain KRE1, active compounds read low",0.982
same,normalized growth,"locus YNR030W, strain Alg12, active compounds read low",0.975
same,normalized growth,"locus YOL006C, strain TOP1, active compounds read low",0.943
same,normalized growth,"locus YPL055C, strain LGE1, active compounds read low",1.02
same,normalized growth,"locus YPL241C, strain CIN2, active compounds read low",0.985
same,normalized growth,"locus YPR135W, strain CTF4, active compounds read low",0.856
